Shiga inhibitor: blocks Shiga toxin action in Vero cells; inhibition, % at 38.7 µM; 290,000 compounds, 9.2% hits; Vero cells, Shiga toxin protein synthesis inhibition reporter; in the data active = inhibition mostly above about 28%, no sharp cut-off; inactive = mostly below about 43%; also: 0% is about no effect
Giardia FBPA inh: inhibitors of Giardia lamblia fructose-1,6-bisphosphate aldolase | Potency, µM (highest dose often 59.6 µM), without a hit: at the highest dose activity, negative = inhibition, usual class: inhibitors | AID 2451 | 290,000 compounds, 0.71% hits | purified Giardia FBPA; also: potency is read from the fitted curve at half-maximal effect; % is scaled to controls: 0 for no effect and ±100 for the full control effect; nearly all actives have a fitted effect of over 55% in size
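Giardia FBPA (40 nM reagent) was preincubated 10 min at RT with compound (up to 57.5 uM final), then substrate plus GAPDH/TPI/NAD/arsenate coupling system with diaphorase/resazurin was added; resorufin fluorescence (525/598 nm) was read after 20 min.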
Cycloheximide cs: counter-screen for Shiga toxin inhibitors: cycloheximide protein synthesis inhibition; cell reporter, cycloheximide protein synthesis inhibition counterscreen; AID 2314; 300,000 compounds, 12% hits; max response, %; in the data active = max response mostly above about 13%, no sharp cut-off; inactive = mostly below about 14%; also: read at 38.3 µM for the half of the compounds with a filed dose; 0% is about no effect
TbPYK inhibitor: blocks Trypanosoma brucei pyruvate kinase | AID 624173 | 410,000 compounds, 0.12% hits | Potency, µM (top dose mostly 76.8 µM), for the others: at the highest dose activity, negative = inhibition, usual class: inhibitors | Q57TT1 | TbPYK enzyme, Kinase-Glo Plus ATP luminescence, 45 min; also: potency is read from the fitted curve at half-maximal effect; % is scaled to controls: 0 for no effect and ±100 for the full control effect; nearly all actives have a fitted effect of over 50% in size
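T. brucei PYK with substrate was exposed to pin-transferred compounds across a concentration series, then started with 130 uM ADP (final). After 45 min at room temperature, Kinase-Glo Plus luminescence was read, normalized and curve-fitted.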
LmPK inh: blocks Leishmania mexicana pyruvate kinase activity. purified LmPK, Kinase-Glo ATP luminescence, 1 h. AID 1721. Q27686. 290,000 compounds, 0.37% hits. Potency, µM (titrated, usually from 57.5 µM), without a hit: at the top dose activity change, negative = inhibition, usual class: inhibitors; also: potency is read from the fitted curve at half-maximal effect; % is scaled to controls: 0 for no effect and ±100 for the full control effect
Target sequence (Q27686 whole entry, looked up): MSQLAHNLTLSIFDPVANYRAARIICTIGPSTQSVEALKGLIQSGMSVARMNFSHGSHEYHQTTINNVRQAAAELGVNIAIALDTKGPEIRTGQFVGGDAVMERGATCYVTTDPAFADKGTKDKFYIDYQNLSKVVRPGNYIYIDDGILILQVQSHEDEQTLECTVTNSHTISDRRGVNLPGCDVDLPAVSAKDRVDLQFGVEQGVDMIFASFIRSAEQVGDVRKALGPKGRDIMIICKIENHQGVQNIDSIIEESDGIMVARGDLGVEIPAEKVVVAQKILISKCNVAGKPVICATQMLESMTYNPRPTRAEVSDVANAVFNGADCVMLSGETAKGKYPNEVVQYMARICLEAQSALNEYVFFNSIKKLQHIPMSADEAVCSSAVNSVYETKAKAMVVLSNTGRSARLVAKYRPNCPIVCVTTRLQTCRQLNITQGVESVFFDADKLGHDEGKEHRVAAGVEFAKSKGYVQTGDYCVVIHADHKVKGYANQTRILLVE
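Kinase-Glo luminescence read after 1 h RT reaction of 0.1 nM LmPK with 0.5 mM PEP and 0.1 mM ADP. Activity scaled between uninhibited and enzyme-free controls.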
RE007 growth inh: less growth of the S. pombe RE007 Vpr strain. S. pombe RE007 Vpr strain, BacTiter-Glo ATP luminescence, 24 h. Potency, µM (doses to about 92.2 µM), for inactives: top-dose activity change, negative = less growth, actives largely listed as inhibitors. 360,000 compounds, 0.21% hits. AID 651644; active = well fitted falling curve with a large enough effect; inconclusive = small, poorly fitted or top-dose-only effect; inactive = no such curve, though single readings can be large or run the other way; also: potency is read from the fitted curve at half-maximal effect; % is scaled to controls: 0 for no effect and ±100 for the full control effect; nearly all actives have a fitted effect of over 50% in size
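Fission yeast RE007 carrying one integrated HIV-1 vpr copy, seeded at OD 0.01 in PMG+AL medium with 23 nL pinned compound. Grown 24 h at 30 degrees; viability read by BacTiter-Glo luminescence after 5 min.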
Numbers without * were called inactive; ? = inconclusive; . = no result given; ! = not confirmed by another sample; [ ] = remark or other dose. This excerpt belongs to a sample that is enriched for hits. Unless noted, calls follow the shape of the dose curve; as a rule, active = well fitted curve in the direction sought with a large enough effect; inconclusive = small, poorly fitted or top-dose-only effect, or another doubt; inactive = no such curve, though single readings can be large; an effect the other way counts as inactive or inconclusive.

SMILES	Shiga inhibitor	Giardia FBPA inh	Cycloheximide cs	TbPYK inhibitor	LmPK inh	RE007 growth inh
O=C(Nc1cccc([N+](=O)[O-])c1)c1[nH]ncc1Cl	97*	0%	62*	4%	-17%	-10%
COc1cc(/C=N\NC(=O)CC#N)ccc1OC/C=C/c1ccccc1	1	-1%	-1	1%	3%	-3%
COc1ccc(/C=C/c2cc(OC)cc(=O)o2)cc1	86*	4%	49*	.	.	.
Cc1ccccc1/C=N/NC(=O)CSc1nc2ccccc2o1	93*	-12%	24*	-2%	6%	-7%
CCOC(=O)c1sc(NC(=O)CCN2C(=O)c3ccccc3C2=O)c(C(=O)OCC)c1C	22	3%	13*	-8%	3%	-29%
NC(=O)CC(NC(=O)Cc1cccc2ccccc12)c1ccc(N2CCN(c3ccc(F)cc3)CC2)c([N+](=O)[O-])c1 (configuration not stated)	13	-4%	-4	-3%	8%	-1%
COc1ccc(C)cc1NC(=O)C(=O)NCCc1csc2nc(-c3ccccc3F)nn12	.	.	.	2%	.	.
NC(=O)c1ccc(N=Nc2c(O)[nH]c(=O)[nH]c2=O)cc1	2	-9%	-1	.	0%	.
CC(O)c1cccc(NC(=O)CCCc2ccccc2)c1 (configuration not stated)	49*	0%	12	5%	6%	3%
Cc1cc(NC(=O)CCc2ccc(C)o2)no1	-2	-1%	-1	-3%	3%	3%
COc1ccccc1N(CC(=O)N1CCCC1)S(=O)(=O)c1cc([N+](=O)[O-])ccc1Cl	.	.	.	1%	.	-6%
O=C(O)c1cc(N/N=C/C=C/c2ccccc2[N+](=O)[O-])ccc1Cl	68*	3%	42*	6%	1%	-16%
C(=N\Nc1nc2ccccc2[nH]1)/c1ccncc1	69*	3%	33*	-1%	1%[11.5 µM]	0%
O=C(c1ccc2c(c1)N(Cc1ccccc1)C(=O)c1ccccc1S2(=O)=O)N1CCN(c2ccccc2)CC1	.	.	.	3%	.	.
COC(=O)c1ccccc1NC(=O)CSc1c2c(nc3ccc(Cl)cc13)CCCC2	.	.	.	0%	.	.
Cc1cc(C)nc(Nc2nc3ccccc3s2)n1	59*	3%	39*	1%	-2%	10%
COCCCNC(=O)CCCC(=O)NCCCOC	-15	4%	-6	5%	-2%	3%
Cc1ccc(NC(=O)N2CCC(CN3CCC(C)CC3)CC2)cc1F	.	.	.	-4%	.	.
CCc1nc(N2CCC3(CC2)OCCO3)c2nnn(Cc3ccccc3)c2n1	-2	1%	1	-1%	-5%	18%
Cc1cccc(NC(=O)CSc2nc3ccccc3nc2N2CCOCC2)c1C	.	.	.	-2%	.	.
O=C(Nc1oc2ccccc2c(=O)c1-c1ccc(Cl)cc1)c1ccco1	13	-14%	22*	1%	-1%	4%
COc1cc(C(=O)NN=Cc2ccc(N(C)C)cc2)cc(OC)c1OC	.	.	.	2%	.	-9%
O=C(Cc1ccc([N+](=O)[O-])cc1)OCc1c(F)cccc1Cl	56	10%	17*	0%	5%	24%
CCOC(=O)c1ccc(NC(=O)/C=C/c2cccs2)cc1	109*	-9%	46*	-7%	-9%	30%
COc1ccc2oc(=O)c(-c3cn4ccc(C)cc4n3)cc2c1	28	-13%	23*	-2%	3%	11%
SMILES	Shiga inhibitor	Giardia FBPA inh	Cycloheximide cs	TbPYK inhibitor	LmPK inh	RE007 growth inh
CCc1ccc(NC(=O)c2noc3c2CCC3)cc1	28	-12%	25*	-1%	14µM*	?
C/C(=N\NC(=O)CSc1nc2ccccc2o1)c1ccc(O)cc1	114*	-4%	45*	-12%	3%	27%
COCCNc1nc2sc3c(c2c(=O)n1Cc1ccco1)CCCCC3	30*	5%	28*	-2%	6%	-15%
CC(C)COc1ccc(-c2nnn(CC(=O)N3CCCC3)n2)cc1	58*	5%	23*	2%	-1%	2%
O=C(COC(=O)c1cccc(S(=O)(=O)N2CCOCC2)c1)c1ccccc1	100*	-2%	40*	-17%	5%	0%
Cc1cccc(N(C)S(=O)(=O)c2nnc(NC(=O)C(C)Oc3ccccc3)s2)c1 (configuration not stated)	.	.	.	-4%	.	.
Cc1ccc(S(=O)(=O)N2CCCCC2)cc1C(=O)NCCC1=CCCCC1	.	.	.	-2%	.	10%
O=C(Cn1nnc(-c2cccc(C(F)(F)F)c2)n1)NCc1ccc(F)cc1	.	.	.	-4%	.	.
COc1ccc(N(CN2C(=O)c3ccccc3C2=O)C(=O)C(C)C)cc1	12	7%	21*	-7%	-2%	-3%
CCn1c2ccccc2c2n[nH]c(=S)nc21	-2	7%	-4	-26%	-11%	38%
CCc1ccccc1N(C)C(=O)Cn1cnc2sc(C)c(S(=O)(=O)N3CCN(c4ncccn4)CC3)c2c1=O	.	.	.	6%	.	.
Cc1ccccc1CNS(=O)(=O)c1c(C(=O)N2CCCCC2)c(C)n(C)c1C	-4	16%	2	3%	-2%	2%
O=c1[nH]c(=S)n(C2CC2)c(O)c1C=NCc1cccnc1	6	-1%	-2	-1%	-1%	-8%
Nc1nnc(SCc2cn3cc(Cl)ccc3n2)s1	84*	-3%	28*	0%	-5%	5%
COc1ccc(/C=C\C(=O)NCC(=O)N/N=C/c2cccc(OC)c2O)cc1	12	4%	14	-19%	-4%	-3%
Cc1cccc(NCc2ccc(Br)cc2)n1	109*	0%	35*	-19%	-6%	-8%
O=C(c1ccco1)N1CCN(c2c([N+](=O)[O-])nn(-c3cccc(Cl)c3)[n+]2[O-])CC1	22	-19%	14*	4%	12%	7%
Cc1ccc(C(=O)N2N=C(c3ccccc3O)CC2c2ccccc2)cc1 (configuration not stated)	-1	7%	-1	-11%	-3%	2%
Cc1ccc(S(=O)(=O)CCC(=O)c2cccc([N+](=O)[O-])c2)cc1	15	-6%	7	?	2%	5.6µM*
COc1ccc(OC)c(Cc2nnc(CCC(=O)NCc3ccsc3)o2)c1	37*	2%	17*	-16%	14%	-14%
CCN(CC)c1ccc(NC(=O)c2cnn(CC)c2)cc1	100*	.	44*	-18%	-7%	-5%
Cc1ccc(C(=O)C[n+]2ccccc2)cc1	36*	-1%	25*	-12%	-2%	10%
CCn1c(CNc2ccc(Cl)cc2)nnc1SCC#N	-9	-1%	-1	-4%	-2%	-12%
Cc1ccc(Cn2c(SCc3ccc(C(=O)N4CCCCC4)cc3)nc3ccncc32)cc1	.	.	.	2%	.	.
Oc1ccc(/C=N/NC(=S)N2CCOCC2)cc1	59	8%	30*	-11%	-10%	4%
O=C(CCl)N=c1sccn1Cc1ccccc1Cl	17	2%	9	-4%	0%	23%
O=C(Nc1nnc(-c2ccc(Cl)cc2)o1)c1cccc(N2C(=O)CCC2=O)c1	7	27%	1	-4%	-5%	-10%
CC(C)N(Cc1ccccc1)C(=O)C1CCCN(c2ncnc3onc(-c4ccc(F)cc4)c23)C1 (configuration not stated)	.	.	.	-1%	.	.

Assay outcomes deposited in PubChem by National Center for Advancing Translational Sciences (NCATS).
